IDE cell inh = inhibitors of human insulin-degrading enzyme in cells; P14735; HEK cells, FAbetaB cleavage, fluorescence polarization; inhibition, % at 5.59 µM; 320,000 tested, 0.41% active;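 active means percent inhibition above the average of all tested compounds plus 3 SD, set per screening campaign, cut at about 16% in these data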;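 further: IDE supplied by intact live HEK cells; FP after avidin binding of uncleaved biotin substrate so inhibition keeps polarization high; 0% = DMSO wells and 100% = 60 µM reference IDE inhibitor Ii1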
TMEM16A inh = mouse TMEM16A channel inhibition, primary screen. HEK293 TMEM16A/YFP iodide influx fluorescence, ionomycin. 310,000 tested, 1.2% active. normalized B-score (activity score, 25-100; higher = stronger inhibition) at 10 µM. AID 588511. Q8BHY3;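 active means ratio plate-corrected score three or more library SD toward inhibition, starting fluorescence score within five deviations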;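 further: score derived from kinetic fluorescence span divided by baseline fluorescence per well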
CHT allo act = human CHT allosteric activation; B-score at 10 µM; AID 488977; CHT-expressing cells, membrane potential dye, choline EC20; stronger effect = higher value; LV-AA mutant CHT in HEK293 cells; 310,000 tested, 0.49% active; Q9GZV3;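 active means initial fluorescence not abnormally high and integrated response B-score, plate-corrected, over 3 SD above library mean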
Target sequence (Q9GZV3 whole entry, looked up): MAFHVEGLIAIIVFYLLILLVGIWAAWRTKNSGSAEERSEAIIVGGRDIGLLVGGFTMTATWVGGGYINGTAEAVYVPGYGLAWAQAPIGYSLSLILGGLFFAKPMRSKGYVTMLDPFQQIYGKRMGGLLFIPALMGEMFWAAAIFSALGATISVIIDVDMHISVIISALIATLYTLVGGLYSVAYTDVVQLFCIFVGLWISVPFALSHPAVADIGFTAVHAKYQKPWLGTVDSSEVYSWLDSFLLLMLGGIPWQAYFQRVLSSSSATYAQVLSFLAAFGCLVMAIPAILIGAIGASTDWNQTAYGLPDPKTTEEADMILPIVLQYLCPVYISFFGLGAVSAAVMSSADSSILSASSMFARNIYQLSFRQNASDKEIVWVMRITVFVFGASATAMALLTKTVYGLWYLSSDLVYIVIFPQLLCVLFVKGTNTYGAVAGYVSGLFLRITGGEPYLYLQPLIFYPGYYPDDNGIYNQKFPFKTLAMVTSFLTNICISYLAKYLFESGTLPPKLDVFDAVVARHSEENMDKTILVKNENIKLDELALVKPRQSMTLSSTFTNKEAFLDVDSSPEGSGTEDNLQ
CHT inh = human CHT choline transport inhibition | CHT-expressing cells, membrane potential dye, choline response; stronger effect = lower value | B-score at 10 µM | 310,000 tested, 0.86% active;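 active means B-score over 3 SD under the library average, and starting fluorescence ratio not unusually high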;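 further: choline stimulus applied at its EC90 after an EC20 pre-addition; B-score computed on integrated fluorescence ratio after choline addition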
IDE act = activators of human insulin-degrading enzyme in cells. HEK cells, FAbeta-B cleavage, fluorescence polarization; 0% vehicle, 100% cell-free pure enzyme wells. P14735. activation, % at 5.96 µM. AID 493087. 340,000 tested, 0.073% active;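 active means activation above the mean of all tested compounds plus 3 SD, set per screening campaign, cut at about 17% in these data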
TMEM16A act = mouse TMEM16A channel activation, primary screen | Q8BHY3 | HEK293 TMEM16A/YFP-H148Q/I152L, iodide quench fluorescence; stronger effect = lower value | B-score at 10 µM | 340,000 tested, 0.3% active;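 active means fluorescence-ratio B-score plate-corrected deviation score at least 3 library SD below zero, with starting fluorescence score within 5 deviations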;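 further: channel opened by trigger with iodide after compound preincubation; score built on the fluorescence ratio of max minus min over baseline; more negative score means more quench and so TMEM16A activation or potentiation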
TMEM16A reconf = TMEM16A (mouse) chloride channel inhibition, re-confirmation. 2,300 tested, 39% active. HEK293 TMEM16A/YFP-H148Q, iodide quench fluorescence; ionomycin added to raise cell calcium. shares compounds with TMEM16A inh. AID 652189. inhibition, % at 10 µM;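 active means mean duplicate percent inhibition, scaled so buffer wells are 0 and the reference blocker 100, over three buffer SD above buffer mean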
HEK293 Ca mobil = counter-screen for TMEM16A inhibitors: effect on calcium mobilization; TMEM16A/YFP HEK293, Fluo4 calcium mobilization; calcium response (% of ionomycin), % at 10 µM; 2,300 tested, 2% active; AID 652231; shares compounds with TMEM16A inh;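 active means duplicate-averaged calcium signal over 20% of the ionomycin maximum, relative to buffer baseline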;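 further: each well's signal is peak minus trough fluorescence divided by its pre-addition baseline; 0% = buffer wells and 100% = ionomycin wells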
Parental YFP cnt = acts in parental YFP-HEK293 cells lacking TMEM16A, counter-screen. 2,300 tested, under 10 active. shares compounds with TMEM16A inh. YFP ratio F(max-min)/F0 at 10 µM. iodide YFP quench, ionomycin;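 active means yellow fluorescent protein signal ratio exceeding the buffer control mean by over 5 SD of those controls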;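 further: ratio is mean of duplicate wells from kinetic YFP trace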
ClC-1 inh = rat ClC-1 inhibition, TMEM16A specificity screen; shares compounds with TMEM16A inh; CHO ClC-1-YFP, iodide influx fluorescence quench; iodide control reads 0, buffer control 100; ratio percent, % at 10 µM; 2,300 tested, under 10 active;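 active means duplicate-mean ratio percent above the mean of iodide-only control wells, which defines zero, plus 5 of their SD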;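 further: higher percent means stronger block of ClC-1 iodide influx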
* = called active by the depositor; i = inactive; nt = no result shown. A selection: hits, their analogues and other compounds. The true share with any hit is near 2.7%.

SMILES	IDE cell inh	TMEM16A inh	CHT allo act	CHT inh	IDE act	TMEM16A act	TMEM16A reconf	HEK293 Ca mobil	Parental YFP cnt	ClC-1 inh
Cc1c(CCC(=O)NCCCn2ccnc2)c(=O)oc2c(C)c3oc4c(c3cc12)CCCC4	5	i	i	i	-2	i	nt	nt	nt	nt
O=C(NC1CCCCC1)C1CCCN1S(=O)(=O)c1cccc2nsnc12 (centres undefined)	1	100*	i	i	3	i	i	i	-1.1	-6
C[C@@H](NC(=O)c1ncn(Cc2ccccc2)c1C(=O)N[C@H](C)c1ccccc1)c1ccccc1	1	nt	nt	nt	1	i	nt	nt	nt	nt
CCN(C(=S)NCc1ccccc1)c1cccc2ccccc12	-1	25*	i	i	-2	i	i	i	-1.2	-8
CCOC(=O)C(CCC(=O)O)(CCC(C)C)c1csc(N)n1 (centres undefined)	3	100*	i	i	3	i	i	i	-0.97	-14
Cc1ccc(S(=O)(=O)N2CCCC2)cc1S(=O)(=O)N1CCCC1	4	i	i	i	5	i	nt	nt	nt	nt
CCOC(=O)c1ccc(NC(=S)Nc2ccc3[nH]c(=O)[nH]c3c2)cc1	-1	i	i	i	-5	i	nt	nt	nt	nt
NS(=O)(=O)c1ccc(NC(=S)NCc2ccc(F)cc2)cc1	-1	i	i	i	-3	i	nt	nt	nt	nt
COC(=O)c1cc(S(=O)(=O)NCCCN2CCCC2=O)cn1C	-2	i	i	i	4	i	nt	nt	nt	nt
COC(=O)COc1ccc(S(=O)(=O)Nc2ccc3c(c2)OCCO3)cc1C	1	25*	i	i	3	i	18%*	i	-1	-6
Cc1ccccc1NC(=O)c1cc2c(=O)n3cccc(C)c3nc2s1	-1	i	i	i	-2	i	nt	nt	nt	nt
COc1ccc(Cc2nc(C(=O)Nc3ccc(OC)cc3)cs2)cc1	4	25*	i	i	1	i	i	i	-0.94	-22
O=C(Nc1scc(-c2ccccc2)c1C(=O)O)c1ccco1	8	i	i	i	-1	i	nt	nt	nt	nt
Cc1nc2cc(-c3ccsc3-n3c(C)ccc3C)[nH]n2c(=O)c1Cl	10	100*	i	i	3	i	20%*	i	-0.91	-14
CCN(CC)S(=O)(=O)c1cccc(NC(=O)COC(=O)c2cccs2)c1	2	25*	i	i	4	i	i	i	-0.95	-6
COc1ccc(NC(=O)CN2C(=O)c3ccccc3S2(=O)=O)cc1S(=O)(=O)N1CCOCC1	nt	nt	nt	nt	5	i	nt	nt	nt	nt
CC(=O)c1c[nH]c2ccc(C)cc2c1=O	-1	100*	i	i	0	i	i	i	-0.89	-9
c1ccc(-c2csc(N3CCN(c4ccccn4)CC3)n2)cc1	2	25*	i	i	-4	i	i	i	-1.1	-8
COC(=O)c1cccc(Nc2ncnc3sccc23)c1	1	100*	i	i	-1	i	26%*	i	-0.87	-16
Cc1ccc(NC(=O)CC(C)S(=O)(=O)c2ccc3c(c2)NC(=O)CO3)c(Cl)c1 (centres undefined)	1	i	i	i	7	i	nt	nt	nt	nt
OCC(O)C1OC(c2ccccc2)OC(CO)C1O (centres undefined)	nt	nt	nt	nt	-1	i	nt	nt	nt	nt
COc1cc(OC)c(OC)cc1/C=C1/Cc2ccccc2C1=O	5	i	i	i	-8	i	i	28%*	-0.98	-2
CCOC(=O)c1ccc(NC(=O)c2cc(S(=O)(=O)N3CCOCC3)ccc2O)cc1	5	25*	i	i	-3	i	37%*	i	-0.86	-16
COc1ccc(S(=O)(=O)N2CCN(C)CC2c2ccccc2)cc1OC (centres undefined)	nt	nt	nt	nt	-2	i	nt	nt	nt	nt
CC(OC(=O)c1ccc(O)cc1)C(=O)Nc1cc(C(F)(F)F)ccc1Cl (centres undefined)	-5	25*	i	i	0	i	58%*	i	-0.94	-18
SMILES	IDE cell inh	TMEM16A inh	CHT allo act	CHT inh	IDE act	TMEM16A act	TMEM16A reconf	HEK293 Ca mobil	Parental YFP cnt	ClC-1 inh
CCN(Cc1nc(-c2ccc(OC)cc2)no1)C(=O)c1ccoc1C	2	i	i	i	4	i	nt	nt	nt	nt
Cc1ccc([N+](=O)[O-])cc1N	-1	i	i	i	-4	i	nt	nt	nt	nt
Cc1cc(N2CCN(S(=O)(=O)c3ccc(Br)cc3)CC2)n2ncnc2n1	2	i	i	i	4	i	nt	nt	nt	nt
Cc1ccc(C(=O)Nc2ccc(N3CCN(C)CC3)cc2)c(Cl)c1	4	i	i	i	0	i	nt	nt	nt	nt
O=C(O/C(=C/c1ccccc1)C(F)(F)F)c1ccccc1	nt	nt	nt	nt	3	i	nt	nt	nt	nt
Cc1ccc(C(=O)N2CCCC(C(=O)c3ccc(Cl)cc3C)C2)cn1 (centres undefined)	-2	i	i	i	-4	i	nt	nt	nt	nt
COC(=O)c1ccc(CSc2nnnn2-c2ccccc2)o1	0	100*	i	i	3	i	i	i	-0.91	-2
Fc1ccc(-c2noc(-c3ccc4c(c3)CCO4)n2)cc1	2	i	i	i	nt	i	nt	nt	nt	nt
C=CCn1c(C)c(C(C)=O)c(N2CCCC2)nc1=S	-5	i	i	i	0	i	nt	nt	nt	nt
N#Cc1nc(-c2ccccc2Cl)oc1N1CCCCC1	3	25*	i	i	3	i	i	i	-1	-7
